This is a sample that favours compounds with a hit; in the whole collection about 21% have one here.
Cycloheximide cs: Cycloheximide Counterscreen for Small Molecule Inhibitors of Shiga Toxin. 300,000 tested, 12% active. AID 2314, 2010. cell reporter, cycloheximide protein synthesis inhibition counterscreen. max response, %; in the data active = max response mostly above about 13%, no sharp cut-off; inactive = mostly below about 14%; also: read at 38.3 µM for the half of the compounds with a filed dose; 0% is about no effect
Shiga toxin inh: A qHTS for Small Molecule Inhibitors of Shiga Toxin. Vero cells, Shiga toxin protein synthesis inhibition reporter. inhibition, % at 38.7 µM. 290,000 tested, 9.2% active; in the data active = inhibition mostly above about 28%, no sharp cut-off; inactive = mostly below about 43%; also: 0% is about no effect
HCV inhibitor: qHTS Assay for Inhibitors of Hepatitis C Virus (HCV); Huh7.5.1 HCVcc-Cre infection, luciferase reporter, 44 h; 340,000 tested, 3.4% active; Potency, µM (doses to about 41.8 µM), for the others: at the highest dose activity change, negative = inhibition, most hits filed as inhibitors; also: potency is read from the fitted curve at half-maximal effect; % is scaled to controls: 0 for no effect and ±100 for the full control effect
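Reporter virus HCVcc-Cre (~0.5 moi) infects cells exposed to compound; seeding density 1,000 cells/well with 4 h settling beforehand. Luminescence, 15 sec read, taken 44 h post-infection following a 15 min RT substrate incubation.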
Pf growth 96h: Primary qHTS for delayed death inhibitors of the malarial parasite plastid, 96 hour incubation | P. falciparum luciferase reporter growth, 96 h | Potency, µM (highest dose often 28.7 µM), for the others: at the top dose activity change, negative = inhibition, usual class: inhibitors | 320,000 tested, 6.9% active | AID 504834, 2011; also: potency is read from the fitted curve at half-maximal effect; % is scaled to controls: 0 for no effect and ±100 for the full control effect
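Cell-based qHTS: luciferase-tagged P. falciparum in erythrocytes (2% hematocrit, 0.05% parasitemia final) incubated with compounds for 96 hours, 37 C, 5% CO2; luciferase detection reagent then added and luminescence measured.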
Pf growth 48h: Primary qHTS for delayed death inhibitors of the malarial parasite plastid, 48 hour incubation; P. falciparum luciferase growth in erythrocytes, 48 h; Potency, µM (highest dose often 28.7 µM), for the others: at the highest dose activity change, negative = inhibition, most hits filed as inhibitors; 310,000 tested, 5.9% active; also: potency is read from the fitted curve at half-maximal effect; % is scaled to controls: 0 for no effect and ±100 for the full control effect
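Erythrocytes infected with P. falciparum carrying an integrated firefly luciferase reporter (2% hematocrit, 0.1% parasitemia final) were exposed to compounds in RPMI 1640 with 0.5% Albumax at 37 C, 5% CO2. Growth inhibition was scored as reduced luminescence.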
AMA1 RON2 block: qHTS for Inhibitors of AMA1-RON; Towards Development of Antimalarial Drug Lead: Primary Screen. Plasmodium falciparum AMA1 (3D7) - RON2 peptide interaction. AlphaScreen AMA1-biotinylated RON2 peptide binding. Potency, µM (doses to about 58.2 µM), for inactives: top-dose activity change, negative = inhibition, usual class: inhibitors. 360,000 tested, 0.2% active. AID 720542, 2013;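 also: potency is read from the fitted curve at half-maximal effect; 0% = vehicle wells and -100% = peptide control; nearly all actives have a fitted effect of over 45% in size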
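AMA1 (3D7) with his tag at 25 nM final met compounds first, then biotinylated RON2 peptide at 25 nM; detection used donor plus acceptor beads, 10 µg/mL apiece, read by AlphaScreen after 30 min at room temperature.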
The depositor's hits bear a star; ? = inconclusive; nt = not tested or not shown; [ ] = another dose, or the depositor's remark. Unless noted, calls follow the shape of the dose curve; as a rule, active = well fitted curve in the direction sought with a large enough effect; inconclusive = small, poorly fitted or top-dose-only effect, or another doubt; inactive = no such curve, though single readings can be large; an effect the other way counts as inactive or inconclusive.

SMILES	Cycloheximide cs	Shiga toxin inh	HCV inhibitor	Pf growth 96h	Pf growth 48h	AMA1 RON2 block
O=C1C=C(Nc2ccccc2O)c2ccccc2C1=O	17*	84*	?	9.3µM*	10µM*	-26%
Cc1nn(C(=O)Cn2ccc([N+](=O)[O-])n2)c(C)c1Cl	-4	-11	-2%	?	-16%	-10%
Cc1cccc(C)c1NC(=O)CSc1nnc(C2CCCCC2)o1	-1	-10	15%	?	6%	-2%
O=C(CSc1nnc(CNc2ccc(Cl)cc2)n1Cc1ccccc1)NCc1ccco1	14*	19	-4%	?	-11%	1%
CC(C)C1Cc2c(sc3c2c(=O)n(-c2ccccc2)c2n[nH]c(=S)n32)CO1 (centres undefined)	-3	-3	14%	-9%	-12%	18%
COc1ccc(C(C(=O)NC2CCCC2)N(Cc2ccccc2)C(=O)c2snc(C(N)=O)c2N)cc1OC (centres undefined)	-3	-10	2%	?	0%	2%
Cc1ccc(C(=O)NCCNC(=O)COc2ccc(C)c(C)c2)cn1	-6	-4	4%	27%	7%	-5%
CCc1c(C)sc(NC(=O)CC#N)c1C#N	4	-13	-8%	0.83µM*	-2%	22%
CC(C)OCCCNC(=O)c1cn(C)c2ccc(S(=O)(=O)N3CCCC3)cc2c1=O	1	-6	14%	?	?	15%
CN(C)CCCN(C(=O)c1ccc(S(=O)(=O)N2CCCCCC2)cc1)c1nc2c(F)cc(F)cc2s1	nt	nt	-20%	-2%	?	-3%
O=C(O)c1ccc2c(c1)C(=O)N(N1C(=O)c3ccccc3C1=O)C2=O	10	-5	-17%	9.3µM*	14%	11%
CN(C)S(=O)(=O)c1ccc(C(=O)NCCSc2ccc(Br)cc2)cc1	-5	16	22µM*	-17%	1%	-11%
CC1(C)CC(=O)C(C=NCCN2CCOCC2)=C(O)C1	2	6	17%	5%	37%	16%
O=C(Nc1ccc(Cl)cn1)Nc1ccccc1Cl	6	9	?	2%	22%	-22%
COc1ccc(CCNC(=O)c2c(O)c3ccccc3[nH]c2=O)cc1OC	-1	-8	-25%	-7%	?	45%
COc1cc(C(=O)N2CCCCCCC2)ccc1OC1CCN(C(C)=O)CC1	30*	43*	12%	?	?	-8%
O=C(N/N=C/c1cc2c(cc1[N+](=O)[O-])OCO2)c1cccnc1	1	23	18%	-27%	?	-27%
Oc1ccc(Br)cc1C1C=C(c2ccc3c(c2)OCO3)NC(c2c(F)cccc2Cl)N1 (centres undefined)	46*	82*	nt	nt	nt	nt
CC1CC(C)CN(c2ccc([N+](=O)[O-])nc2)C1 (centres undefined)	17*	28	-13%	?	?	-4%
COc1ccc(C[C@@](C)(N)C(=O)O)cc1OC	nt	nt	nt	-19%[12.8 µM]	-13%[12.8 µM]	nt
O=C(CCC(=O)N1CCN(Cc2ccc(F)cc2)CC1)Nc1nnc(C(F)(F)F)s1	-5	-3	13%	37%	-3%	5%
CCCCn1c(N)c(N(CC(C)C)C(=O)C2CCN(S(=O)(=O)c3ccc(C)cc3C)CC2)c(=O)[nH]c1=O	nt	nt	?	?	13µM*	-9%
S=c1ncc2[nH]c(=S)[nH]c2[nH]1	nt	nt	?	nt	nt	10%
Cc1nnc(NC(=O)c2ccc(S(=O)(=O)N3CCCCC3)cc2)s1	nt	nt	2%	nt	nt	-3%
Cc1cc(C(=O)COc2cccc([N+](=O)[O-])c2)c(C)n1C1CC1	nt	nt	11µM*	63%	148%	-9%
SMILES	Cycloheximide cs	Shiga toxin inh	HCV inhibitor	Pf growth 96h	Pf growth 48h	AMA1 RON2 block
Cc1ccc(NC(=O)C2CCCN(S(=O)(=O)c3cccnc3)C2)c(C)c1 (centres undefined)	-4	-4	2%	-13%	?	-7%
Cc1ccc(CN2C(=O)C(C)Sc3ccc(C#N)cc32)cc1 (centres undefined)	nt	nt	nt	nt	nt	12%
C=CCNC(=O)Cn1c(=O)c2c(ncn2CCC(C)C)n(Cc2ccccc2)c1=O	-7	25	6%	-2%	?	-11%
Cc1cccc(C(C)C)c1NC(=O)COC(=O)CCC(=O)N(CC(C)C)c1c(N)n(CC(C)C)c(=O)[nH]c1=O	nt	nt	nt	nt	nt	-11%
Cc1ccccc1C(=O)Oc1ccc2ccc(O)cc2c1	59*	nt	-9%	123%	217%	-5%
OCCN1CCN(CCCN2c3ccccc3Sc3ccc(Cl)cc32)CC1	-6	-21	?	6.6µM*	12µM*	?
CCn1ccnc1CN1CCC(n2nccc2NC(=O)CCc2ccccc2)CC1	9	19	-5%	8.3µM*	46%	60%
O=C(COC(=O)/C=C/c1cccc(C(F)(F)F)c1)Nc1cccc(S(=O)(=O)NC2=NCCC2)c1	nt	nt	nt	nt	nt	-1%
C=CC(=O)Nc1cccc(Nc2nc(N[C@H]3CC[C@H](N(C)C)CC3)nc3c2ncn3C(C)C)c1	nt	nt	?	nt	nt	-20%
COc1cccc(/C=C2\Oc3cc(OCC(=O)N4Cc5ccccc5C[C@H]4C(=O)O)ccc3C2=O)c1	-2	3	-3%	22%	-1%	-22%
CC(=O)N1N=C(c2cccc(Cl)c2)OC1c1ccc(C(C)C)cc1 (centres undefined)	23*	31	-7%	1%	nt	-13%
Cc1ccc(C(=O)c2coc3ccc(O)c(CN4CCN(C)CC4)c23)cc1	15*	73*	?	32%	3.7µM*	-6%
CCN(CC)c1ccc(N=Nc2ncn[nH]2)cc1	34*	124*	-9%	39%	197%	35%
O=C(c1cc([N+](=O)[O-])cc([N+](=O)[O-])c1)N(Cc1nnc(-c2ccccc2Cl)o1)C1CC1	9	6	?	12µM*	?	-12%
COc1ccc(CCNC(=O)COc2coc(CN3c4ccccc4CC3C)cc2=O)cc1OC (centres undefined)	nt	nt	11µM*	?	9.3µM*	-19%
CN1CCC(N(C)C(=O)/C(C#N)=C/c2ccc(OC(F)F)cc2)CC1	-7	-4	14%	-1%	-8%	8%
COC(=O)N/N=C/c1cc(Br)ccc1O	-4	4	-3%	?	0%	62%
COc1ccc2c(c1)/C(=C\c1cccc(/C=C3/C(=O)Nc4ccc(OC)cc43)n1)C(=O)N2	nt	nt	2.8µM*	nt	nt	-9%
Cc1cc(C)c(C#N)c(SCC(=O)Nc2ccccc2C)n1	11	9	-13%	-1%	-2%	-7%
O=C(CNc1ccc2c(c1)OCO2)N/N=C\c1cn(Cc2ccccc2)c2ccccc12	-2	-5	-23%	?	3%	29%
O=C(c1cc2nc(-c3ccccc3)cc(C(F)(F)F)n2n1)N1CCN2CCCC2C1 (centres undefined)	-2	27	8.9µM*	?	?	3%
Cc1cc(NC(=O)CSCC(=O)OCC(=O)c2cccc(Br)c2)no1	nt	nt	13%	-16%	-10%	-9%
CNc1cncc(-c2ccc(OCCCN(C)C)nc2)n1	nt	nt	nt	nt	nt	5%
O=S(=O)(c1ccc(Cl)cc1)N1CCN(C(=S)Nc2ccccc2F)CC1	-3	-4	3%	?	0.93µM*	3%
